From the supplement of paper PMC13380429

System: Vero E6 infected with SARS-CoV-2
Experiment: inhibition of SARS-CoV-2 cytopathic effect; higher = more antiviral protection, active = above 15
Conditions: 48 h

Measured: inhibition of SARS-CoV-2 cytopathic effect

O=C(NCCCNc1nc(Nc2cccc(NC(=O)N3CCCC3)c2)ncc1I)c1cccs1
inactive: 1 nM -2.02% | 8.33 nM -0.75% | 100 nM 0.52% | 833.33 nM -5.21% | 10000 nM -23.3%

Cc1ccc(NC(=O)CCCCCC(=O)Nc2ccccc2N)cc1
inactive: 1 nM 2.4% | 8.33 nM 1.59% | 100 nM 0.54% | 833.33 nM 1.31% | 10000 nM 3.57%

CCCCCCCCCCCCC[N+](C)(C)Cc1ccccc1 [benzalkonium]
inactive: 1 nM -0.66% | 8.33 nM 0.17% | 100 nM -0.42% | 833.33 nM 1.78% | 10000 nM -8.08%

CC[C@@H]([C@H](C)O)n1ncn(-c2ccc(N3CCN(c4ccc(OC[C@@H]5CO[C@@](Cn6cncn6)(c6ccc(F)cc6F)C5)cc4)CC3)cc2)c1=O [posaconazole]
inactive: 1 nM 0.11% | 8.33 nM 0.51% | 100 nM 0.36% | 833.33 nM 2.23% | 10000 nM -6.91%

O=C(O)[C@H](Cc1ccc(Nc2nccc3ccncc23)cc1)NC1=C(Br)C(=O)C12CCCCC2
inactive: 1 nM 0.12% | 8.33 nM 0.67% | 100 nM -0.71% | 833.33 nM -0.14% | 10000 nM 2.62%

O=C(N[C@@H]1Cc2ccccc2N(C[C@@H](O)CO)C1=O)c1cc2cc(Cl)sc2[nH]1
inactive: 1 nM -0.59% | 8.33 nM -0.92% | 100 nM -2.86% | 833.33 nM -2.28% | 10000 nM -3.46%

Oc1ccc(O)cc1 [hydroquinone]
inactive: 1 nM -0.8% | 8.33 nM 2.88% | 100 nM 1.25% | 833.33 nM 1.2% | 10000 nM 1.62%

COc1ccc2nc(NC(=O)Nc3ccccc3)sc2c1 [frentizole]
inactive: 1 nM -3.36% | 8.33 nM 0.96% | 100 nM -1.31% | 833.33 nM -1.35% | 10000 nM 1.78%

O=C(NC(Cc1cc(=O)[nH]c2ccccc12)C(=O)O)c1ccc(Cl)cc1 (stereo not given) [rebamipide]
inactive: 1 nM -0.87% | 8.33 nM 2.6% | 100 nM 4.52% | 833.33 nM 2.91% | 10000 nM 1.77%

CCCOc1ccc2[nH]c(NC(=O)OC)nc2c1 [oxibendazole]
inactive: 1 nM -2.12% | 8.33 nM -0.7% | 100 nM -0.63% | 833.33 nM -2.39% | 10000 nM -0.04%

Cc1cc(/C=C2\SC(=O)N(c3ccccc3)C2=O)c(C)n1-c1cccnc1
inactive: 1 nM 2.97% | 8.33 nM -0.28% | 100 nM 1.31% | 833.33 nM 1.52% | 10000 nM 2.29%

COc1ccc(-n2nc(C(F)(F)F)cc2-c2ccc(Cl)cc2)cc1
inactive: 1 nM 2.57% | 8.33 nM 3.29% | 100 nM 1.98% | 833.33 nM 1.58% | 10000 nM -5.13%

CC(=O)N(C)c1cccc(-c2ccnc3c(C(=O)c4cccs4)cnn23)c1 [indiplon]
inactive: 1 nM 2.87% | 8.33 nM 0.82% | 100 nM 4.78% | 833.33 nM 4.31% | 10000 nM 0.34%

N[C@H]1C[C@@H]1c1ccc(-c2cccc(O)c2)cc1
inactive: 1 nM 1.62% | 8.33 nM -1.45% | 100 nM -0.41% | 833.33 nM -1.63% | 10000 nM -0.24%

CCCC[C@H](NC(C)=O)C(=O)N[C@H]1CC(=O)NCCCC[C@@H](C(=O)O)NC(=O)[C@H](Cc2c[nH]c3ccccc23)NC(=O)[C@H](CCCNC(=N)N)NC(=O)[C@@H](Cc2ccccc2)NC(=O)[C@H](Cc2c[nH]cn2)NC1=O [bremelanotide]
inactive: 1 nM 1.27% | 8.33 nM -1.82% | 100 nM -0.14% | 833.33 nM -2.33% | 10000 nM 0.21%

COc1cc(/C=C/C(=O)O)ccc1O [ferulic-acid]
inactive: 1 nM 2.44% | 8.33 nM -0.76% | 100 nM -1.01% | 833.33 nM 3% | 10000 nM -0.17%

C[C@@H](N)[C@H]1CC[C@H](C(=O)Nc2ccncc2)CC1
inactive: 1 nM -2.16% | 8.33 nM -4.44% | 100 nM -2.01% | 833.33 nM 2.02% | 10000 nM -3.54%

O=Nc1c(-c2c(O)[nH]c3ccccc23)[nH]c2ccccc12 [indirubin-3-monoxime]
inactive: 1 nM 0.43% | 8.33 nM 0.8% | 100 nM 1.06% | 833.33 nM 5.66% | 10000 nM 3.83%

CC(C)CC(N)=O [isovaleramide]
inactive: 1 nM 1.36% | 8.33 nM -1.79% | 100 nM 1.18% | 833.33 nM 0.06% | 10000 nM 0.19%

CC(C)c1cc2c(cc1S(=O)(=O)O)[C@@]1(C)CCC[C@@](C)(C(=O)O)[C@@H]1CC2 [ecabet]
inactive: 1 nM -2.02% | 8.33 nM 0% | 100 nM -1.76% | 833.33 nM 0.14% | 10000 nM -0.11%

C[C@@H]1CN(Cc2ncccn2)C[C@H]1c1nc2c(cnn2C2CCOCC2)c(=O)[nH]1
inactive: 1 nM -1.78% | 8.33 nM 1.47% | 100 nM -0.33% | 833.33 nM 1.24% | 10000 nM -2.82%

c1cc2c3c(c1)c1c(n3CCNC2)CCCC1
inactive: 1 nM -1.27% | 8.33 nM -0.02% | 100 nM 0.6% | 833.33 nM 0.21% | 10000 nM -0.08%

CNC(=O)c1ccc(-c2cnc3ncc(Cc4ccc5ncccc5c4)n3n2)cc1F
inactive: 1 nM 0.17% | 8.33 nM -1.02% | 100 nM -1.1% | 833.33 nM 2.22% | 10000 nM 7.85%

O[C@H]1CC[C@H](Nc2ncc3nc(Nc4c(F)cc(F)cc4F)n([C@H]4CCOC4)c3n2)CC1
inactive: 1 nM 1.66% | 8.33 nM 2.79% | 100 nM 0.98% | 833.33 nM -0.04% | 10000 nM -3.68%

COc1cccc(Nc2ncnn3ccc(CN4CC[C@@H](N)[C@H](O)C4)c23)c1
inactive: 1 nM -0.26% | 8.33 nM 0.1% | 100 nM -6.81% | 833.33 nM -16.4% | 10000 nM -22.6%

Clc1ccccc1CN1CCc2sccc2C1 [ticlopidine]
inactive: 1 nM -1.31% | 8.33 nM -0.14% | 100 nM 0.36% | 833.33 nM 1.94% | 10000 nM -1.5%

COC(F)(F)C(Cl)Cl [methoxyflurane]
inactive: 1 nM 0.46% | 8.33 nM 5.27% | 100 nM 4.68% | 833.33 nM 0.29% | 10000 nM -1.64%

Cc1ccc2c(N3CCN(CCc4cccc(N5CCNC5=O)c4)CC3)cccc2n1
inactive: 1 nM -2.94% | 8.33 nM -3.04% | 100 nM -3.97% | 833.33 nM 1.55% | 10000 nM 1.48%

O=C(O)CCNc1cc(N2CCc3ccccc3CC2)nc(-c2cccnc2)n1
inactive: 1 nM 0.26% | 8.33 nM 0.62% | 100 nM 1.71% | 833.33 nM 0.35% | 10000 nM -0.17%

C=CCN1CCCC1CNC(=O)c1cc2nn[nH]c2cc1OC (stereo not given) [alizapride]
inactive: 1 nM 0.31% | 8.33 nM 1.78% | 100 nM -1.64% | 833.33 nM -1.24% | 10000 nM -0.58%

CN/C(=N\CCSCc1nc[nH]c1C)NC#N [cimetidine]
inactive: 1 nM 0.42% | 8.33 nM -1.81% | 100 nM -0.46% | 833.33 nM 2.3% | 10000 nM -1.84%

CC(C)(C)NCC(O)COc1cccc2[nH]c(=O)[nH]c12 (stereo not given)
inactive: 1 nM -0.75% | 8.33 nM -0.25% | 100 nM -0.12% | 833.33 nM -0.11% | 10000 nM -0.04%

O=c1n(CC2CO2)c(=O)n(CC2CO2)c(=O)n1CC1CO1 (stereo not given) [teroxirone]
inactive: 1 nM -1.74% | 8.33 nM -0.65% | 100 nM 0.11% | 833.33 nM 0.34% | 10000 nM 9.05%

O=C(Nc1nc2ccc(NC(=O)C34CC5CC(CC(C5)C3)C4)cc2s1)c1ccccc1
inactive: 1 nM 1.55% | 8.33 nM 3.1% | 100 nM 0.95% | 833.33 nM 2.14% | 10000 nM -6.77%

C=CCc1cc(OC)c(O)c(C(=O)NCCO)c1 [alibendol]
inactive: 1 nM -1.08% | 8.33 nM -1.21% | 100 nM -0.53% | 833.33 nM 1.71% | 10000 nM -2.2%

CC(C)[C@H](N)C(=O)OCC(CO)OCn1cnc2c(=O)nc(N)[nH]c21 (mixture of isomers) [valganciclovir]
inactive: 1 nM 6.98% | 8.33 nM 8.27% | 100 nM 4.51% | 833.33 nM 8.72% | 10000 nM 1.96%

CCCN[C@@H]1CCc2c(OC)cccc2[C@@H]1C
inactive: 1 nM -1.51% | 8.33 nM -1.5% | 100 nM -0.05% | 833.33 nM -0.17% | 10000 nM -3.49%

OCc1cc(C(O)CNCCCCCCOCCCCc2ccccc2)ccc1O (stereo not given) [salmeterol]
inactive: 1 nM 0.19% | 8.33 nM 2.26% | 100 nM 10.4% | 833.33 nM 1.95% | 10000 nM -1.77%

O=C(NCc1cccc(O)c1)Nc1nc(-c2ccncc2)cs1
inactive: 1 nM 1.7% | 8.33 nM 1.65% | 100 nM -1.57% | 833.33 nM -6.16% | 10000 nM -6.11%

COP(=O)(OC)OC(c1ccc(Cl)cc1)P(=O)(OC)OC (stereo not given) [mifobate]
inactive: 1 nM -4.41% | 8.33 nM -10.9% | 100 nM -3.08% | 833.33 nM -2.04% | 10000 nM -5%

CC(=O)N1CC[N+](C)(C)CC1 [4-acetyl-1,1-dimethylpiperazinium]
inactive: 1 nM 0.03% | 8.33 nM -1.23% | 100 nM 0.82% | 833.33 nM 1.13% | 10000 nM 0.5%
